# Laboratory results: ChEMBL document CHEMBL2218924, “A broad activity screen in support of a chemogenomic map for kinase signalling research and drug discovery” (Biochem J, 2013)
# Assays:
# [1] = biological target: T1, Protein kinase C zeta type (Homo sapiens) (UniProt Q05513); details: at 1 µM
# T1 sequence (whole entry): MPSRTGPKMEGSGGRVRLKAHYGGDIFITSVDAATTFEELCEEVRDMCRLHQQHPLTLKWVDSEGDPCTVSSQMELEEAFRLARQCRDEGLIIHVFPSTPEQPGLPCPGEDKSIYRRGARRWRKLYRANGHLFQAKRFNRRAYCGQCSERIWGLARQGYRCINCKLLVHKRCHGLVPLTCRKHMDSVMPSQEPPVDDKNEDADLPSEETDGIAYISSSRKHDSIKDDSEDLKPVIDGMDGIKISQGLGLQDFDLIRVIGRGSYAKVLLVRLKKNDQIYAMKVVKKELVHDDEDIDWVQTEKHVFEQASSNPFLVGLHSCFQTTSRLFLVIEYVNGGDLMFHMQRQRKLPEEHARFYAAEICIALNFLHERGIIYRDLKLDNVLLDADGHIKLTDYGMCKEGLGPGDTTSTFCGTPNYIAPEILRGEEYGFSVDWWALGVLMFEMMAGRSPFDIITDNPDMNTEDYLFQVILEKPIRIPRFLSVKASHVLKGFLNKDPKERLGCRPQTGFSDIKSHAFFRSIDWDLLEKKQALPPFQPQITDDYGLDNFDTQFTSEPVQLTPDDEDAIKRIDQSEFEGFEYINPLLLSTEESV
# [2] = biological target: T2, Mitogen-activated protein kinase kinase kinase 5 (Homo sapiens) (UniProt Q99683); details: at 10 µM
# T2 sequence (whole entry): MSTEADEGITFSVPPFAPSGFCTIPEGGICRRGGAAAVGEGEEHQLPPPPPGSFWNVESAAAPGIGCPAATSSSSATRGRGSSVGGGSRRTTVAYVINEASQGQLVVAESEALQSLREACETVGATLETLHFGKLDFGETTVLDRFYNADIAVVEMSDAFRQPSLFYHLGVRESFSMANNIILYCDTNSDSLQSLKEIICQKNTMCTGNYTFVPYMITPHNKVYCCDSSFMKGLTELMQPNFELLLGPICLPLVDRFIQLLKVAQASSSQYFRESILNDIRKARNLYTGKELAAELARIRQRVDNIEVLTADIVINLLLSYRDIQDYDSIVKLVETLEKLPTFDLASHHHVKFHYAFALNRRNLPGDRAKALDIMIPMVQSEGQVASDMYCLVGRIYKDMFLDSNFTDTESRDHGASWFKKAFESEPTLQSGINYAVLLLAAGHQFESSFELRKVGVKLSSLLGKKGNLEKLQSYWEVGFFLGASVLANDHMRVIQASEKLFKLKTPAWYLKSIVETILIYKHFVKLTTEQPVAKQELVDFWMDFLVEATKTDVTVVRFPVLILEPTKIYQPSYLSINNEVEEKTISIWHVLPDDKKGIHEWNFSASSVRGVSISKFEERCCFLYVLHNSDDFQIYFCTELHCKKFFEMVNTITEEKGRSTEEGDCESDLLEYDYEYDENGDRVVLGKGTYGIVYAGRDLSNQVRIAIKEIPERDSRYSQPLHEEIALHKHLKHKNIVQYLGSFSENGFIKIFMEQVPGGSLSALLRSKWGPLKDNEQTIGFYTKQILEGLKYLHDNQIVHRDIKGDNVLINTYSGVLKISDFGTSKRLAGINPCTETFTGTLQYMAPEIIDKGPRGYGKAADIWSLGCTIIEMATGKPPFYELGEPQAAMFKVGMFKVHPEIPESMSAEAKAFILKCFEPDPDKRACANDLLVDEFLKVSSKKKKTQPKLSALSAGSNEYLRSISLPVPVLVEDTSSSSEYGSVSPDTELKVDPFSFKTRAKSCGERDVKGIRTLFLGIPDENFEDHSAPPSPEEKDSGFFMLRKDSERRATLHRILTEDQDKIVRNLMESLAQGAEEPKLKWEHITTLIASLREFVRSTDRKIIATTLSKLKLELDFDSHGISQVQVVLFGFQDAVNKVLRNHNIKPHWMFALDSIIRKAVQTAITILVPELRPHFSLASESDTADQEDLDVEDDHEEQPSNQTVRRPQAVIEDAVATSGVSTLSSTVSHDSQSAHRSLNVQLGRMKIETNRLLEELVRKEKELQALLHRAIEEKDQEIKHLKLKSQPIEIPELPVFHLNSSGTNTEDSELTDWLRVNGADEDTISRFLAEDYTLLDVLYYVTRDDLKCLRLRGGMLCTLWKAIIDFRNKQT
# [3] = biological target: Tyrosine-protein kinase ABL1 (Homo sapiens) (UniProt P00519); details: at 1 µM
# Tyrosine-protein kinase ABL1 (Homo sapiens), sequence (P00519 whole entry): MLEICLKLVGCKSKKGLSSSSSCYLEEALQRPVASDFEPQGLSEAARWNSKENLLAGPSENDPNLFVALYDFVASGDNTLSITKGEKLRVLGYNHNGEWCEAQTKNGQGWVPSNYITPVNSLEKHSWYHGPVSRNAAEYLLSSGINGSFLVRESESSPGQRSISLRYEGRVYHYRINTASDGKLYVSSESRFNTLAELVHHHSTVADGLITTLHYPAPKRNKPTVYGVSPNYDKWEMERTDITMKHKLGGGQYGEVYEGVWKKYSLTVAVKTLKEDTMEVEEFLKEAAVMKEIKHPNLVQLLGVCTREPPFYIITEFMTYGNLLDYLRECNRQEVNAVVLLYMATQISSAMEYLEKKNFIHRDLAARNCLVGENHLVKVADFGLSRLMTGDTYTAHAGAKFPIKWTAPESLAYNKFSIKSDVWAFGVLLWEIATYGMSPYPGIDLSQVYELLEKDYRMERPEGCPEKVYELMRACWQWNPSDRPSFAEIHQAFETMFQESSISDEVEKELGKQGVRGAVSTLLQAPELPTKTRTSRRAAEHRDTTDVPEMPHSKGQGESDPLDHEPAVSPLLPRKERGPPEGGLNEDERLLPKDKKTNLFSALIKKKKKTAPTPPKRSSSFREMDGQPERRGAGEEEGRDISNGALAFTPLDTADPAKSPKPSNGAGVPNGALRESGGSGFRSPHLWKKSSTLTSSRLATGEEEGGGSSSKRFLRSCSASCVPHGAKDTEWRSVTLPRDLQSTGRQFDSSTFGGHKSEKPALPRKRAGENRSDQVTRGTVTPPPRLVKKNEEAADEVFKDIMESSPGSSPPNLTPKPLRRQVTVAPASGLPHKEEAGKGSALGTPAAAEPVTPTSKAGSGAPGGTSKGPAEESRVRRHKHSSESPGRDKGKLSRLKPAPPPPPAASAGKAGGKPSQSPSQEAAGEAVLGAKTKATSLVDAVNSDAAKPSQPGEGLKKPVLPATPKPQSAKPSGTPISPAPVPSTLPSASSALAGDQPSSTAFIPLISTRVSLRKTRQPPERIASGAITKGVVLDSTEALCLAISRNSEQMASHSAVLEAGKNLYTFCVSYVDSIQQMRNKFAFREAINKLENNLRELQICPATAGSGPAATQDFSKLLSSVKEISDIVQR
# [4] = biological target: Tyrosine-protein kinase ABL1 (Homo sapiens) (UniProt P00519); details: at 10 µM
# [5] = biological target: Tyrosine-protein kinase ABL2 (Homo sapiens) (UniProt P42684); details: at 1 µM
# Tyrosine-protein kinase ABL2 (Homo sapiens), sequence (P42684 whole entry): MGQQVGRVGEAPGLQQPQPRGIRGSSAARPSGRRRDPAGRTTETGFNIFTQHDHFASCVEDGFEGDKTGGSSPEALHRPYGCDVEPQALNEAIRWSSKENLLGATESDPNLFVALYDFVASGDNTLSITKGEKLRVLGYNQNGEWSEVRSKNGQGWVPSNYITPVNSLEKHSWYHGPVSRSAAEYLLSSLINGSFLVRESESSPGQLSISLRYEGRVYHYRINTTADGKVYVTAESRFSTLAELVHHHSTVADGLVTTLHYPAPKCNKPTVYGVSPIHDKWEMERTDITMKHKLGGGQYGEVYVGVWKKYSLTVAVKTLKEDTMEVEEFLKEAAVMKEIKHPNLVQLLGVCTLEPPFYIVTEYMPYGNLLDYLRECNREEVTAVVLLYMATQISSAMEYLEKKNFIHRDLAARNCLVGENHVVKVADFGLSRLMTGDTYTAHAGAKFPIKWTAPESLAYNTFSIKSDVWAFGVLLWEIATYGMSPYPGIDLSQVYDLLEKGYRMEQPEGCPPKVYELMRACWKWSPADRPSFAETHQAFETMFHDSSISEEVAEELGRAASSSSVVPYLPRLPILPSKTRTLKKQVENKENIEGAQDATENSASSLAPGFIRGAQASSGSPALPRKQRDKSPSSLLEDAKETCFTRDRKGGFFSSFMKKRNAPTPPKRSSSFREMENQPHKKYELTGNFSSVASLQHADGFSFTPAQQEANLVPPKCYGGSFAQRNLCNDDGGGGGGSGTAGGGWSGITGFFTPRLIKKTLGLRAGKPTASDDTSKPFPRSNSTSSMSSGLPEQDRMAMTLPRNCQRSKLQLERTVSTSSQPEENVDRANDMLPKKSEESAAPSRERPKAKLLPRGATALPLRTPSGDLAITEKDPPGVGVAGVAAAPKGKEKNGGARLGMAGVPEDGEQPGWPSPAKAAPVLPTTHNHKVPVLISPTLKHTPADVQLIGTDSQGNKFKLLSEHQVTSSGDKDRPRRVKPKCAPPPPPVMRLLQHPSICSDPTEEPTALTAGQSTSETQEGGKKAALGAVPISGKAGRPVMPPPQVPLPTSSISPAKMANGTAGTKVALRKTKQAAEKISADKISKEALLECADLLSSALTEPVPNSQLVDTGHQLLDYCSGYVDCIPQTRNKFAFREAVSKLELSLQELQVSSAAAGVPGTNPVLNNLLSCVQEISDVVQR
# [6] = biological target: Tyrosine-protein kinase ABL2 (Homo sapiens) (UniProt P42684); details: at 10 µM
# [7] = biological target: T3, Aurora kinase A (Homo sapiens) (UniProt O14965); details: at 1 µM
# T3 sequence (whole entry): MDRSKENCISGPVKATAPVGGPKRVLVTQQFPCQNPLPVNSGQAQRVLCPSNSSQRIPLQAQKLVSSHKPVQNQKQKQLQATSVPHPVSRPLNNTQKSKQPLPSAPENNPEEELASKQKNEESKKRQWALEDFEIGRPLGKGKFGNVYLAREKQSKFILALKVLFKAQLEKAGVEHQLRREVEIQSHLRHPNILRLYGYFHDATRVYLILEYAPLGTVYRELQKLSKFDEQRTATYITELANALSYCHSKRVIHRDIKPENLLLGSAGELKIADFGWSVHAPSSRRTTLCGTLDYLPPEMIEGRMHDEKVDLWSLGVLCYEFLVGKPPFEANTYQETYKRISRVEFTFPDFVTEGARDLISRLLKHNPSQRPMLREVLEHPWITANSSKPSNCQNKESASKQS
# [8] = biological target: T3, Aurora kinase A (Homo sapiens); details: at 10 µM
# [9] = biological target: Aurora kinase B (Homo sapiens) (UniProt Q96GD4); details: at 1 µM
# Aurora kinase B (Homo sapiens), sequence (Q96GD4 whole entry): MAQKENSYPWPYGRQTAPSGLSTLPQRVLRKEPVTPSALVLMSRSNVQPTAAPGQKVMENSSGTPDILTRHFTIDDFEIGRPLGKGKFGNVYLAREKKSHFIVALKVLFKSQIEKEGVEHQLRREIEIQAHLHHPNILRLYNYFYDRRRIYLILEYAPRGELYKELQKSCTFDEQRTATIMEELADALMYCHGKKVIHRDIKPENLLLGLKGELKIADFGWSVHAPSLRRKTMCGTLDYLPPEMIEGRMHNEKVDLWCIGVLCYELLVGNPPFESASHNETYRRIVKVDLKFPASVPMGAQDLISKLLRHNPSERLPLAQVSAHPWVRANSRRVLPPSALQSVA
# [10] = biological target: Aurora kinase B (Homo sapiens) (UniProt Q96GD4); details: at 10 µM
# [11] = biological target: T4, Aurora kinase C (Homo sapiens) (UniProt Q9UQB9); details: at 1 µM
# T4 sequence (whole entry): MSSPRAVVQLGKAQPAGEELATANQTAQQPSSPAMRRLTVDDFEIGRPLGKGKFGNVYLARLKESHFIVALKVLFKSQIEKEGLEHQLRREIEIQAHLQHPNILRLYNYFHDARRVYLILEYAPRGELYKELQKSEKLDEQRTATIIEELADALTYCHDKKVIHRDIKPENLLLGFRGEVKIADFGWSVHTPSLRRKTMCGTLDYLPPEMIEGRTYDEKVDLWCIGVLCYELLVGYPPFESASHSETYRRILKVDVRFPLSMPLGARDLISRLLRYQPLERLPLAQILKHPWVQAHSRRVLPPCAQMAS
# [12] = biological target: T4, Aurora kinase C (Homo sapiens); details: at 10 µM
# [13] = biological target: Tyrosine-protein kinase receptor UFO (Homo sapiens) (UniProt P30530); details: at 1 µM
# [14] = biological target: Tyrosine-protein kinase receptor UFO (Homo sapiens) (UniProt P30530); details: at 10 µM
# [15] = biological target: Protein-tyrosine kinase 6 (Homo sapiens) (UniProt Q13882); details: at 1 µM
# Protein-tyrosine kinase 6 (Homo sapiens), sequence (Q13882 whole entry, looked up): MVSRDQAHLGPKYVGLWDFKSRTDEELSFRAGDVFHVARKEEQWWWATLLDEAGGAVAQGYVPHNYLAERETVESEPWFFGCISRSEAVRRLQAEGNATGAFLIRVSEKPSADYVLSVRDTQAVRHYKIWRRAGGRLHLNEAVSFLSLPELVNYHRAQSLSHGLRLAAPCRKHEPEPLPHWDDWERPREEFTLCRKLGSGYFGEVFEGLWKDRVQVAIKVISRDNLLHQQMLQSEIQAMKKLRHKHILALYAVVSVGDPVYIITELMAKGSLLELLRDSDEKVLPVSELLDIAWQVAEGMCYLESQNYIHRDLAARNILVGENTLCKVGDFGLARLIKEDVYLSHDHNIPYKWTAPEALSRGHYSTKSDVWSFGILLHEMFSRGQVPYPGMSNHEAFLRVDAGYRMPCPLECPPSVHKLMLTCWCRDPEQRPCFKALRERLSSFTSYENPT
# [16] = biological target: Protein-tyrosine kinase 6 (Homo sapiens) (UniProt Q13882); details: at 10 µM
# [17] = biological target: Tyrosine-protein kinase BTK (Homo sapiens) (UniProt Q06187); details: at 1 µM
# Tyrosine-protein kinase BTK (Homo sapiens), sequence (Q06187 whole entry): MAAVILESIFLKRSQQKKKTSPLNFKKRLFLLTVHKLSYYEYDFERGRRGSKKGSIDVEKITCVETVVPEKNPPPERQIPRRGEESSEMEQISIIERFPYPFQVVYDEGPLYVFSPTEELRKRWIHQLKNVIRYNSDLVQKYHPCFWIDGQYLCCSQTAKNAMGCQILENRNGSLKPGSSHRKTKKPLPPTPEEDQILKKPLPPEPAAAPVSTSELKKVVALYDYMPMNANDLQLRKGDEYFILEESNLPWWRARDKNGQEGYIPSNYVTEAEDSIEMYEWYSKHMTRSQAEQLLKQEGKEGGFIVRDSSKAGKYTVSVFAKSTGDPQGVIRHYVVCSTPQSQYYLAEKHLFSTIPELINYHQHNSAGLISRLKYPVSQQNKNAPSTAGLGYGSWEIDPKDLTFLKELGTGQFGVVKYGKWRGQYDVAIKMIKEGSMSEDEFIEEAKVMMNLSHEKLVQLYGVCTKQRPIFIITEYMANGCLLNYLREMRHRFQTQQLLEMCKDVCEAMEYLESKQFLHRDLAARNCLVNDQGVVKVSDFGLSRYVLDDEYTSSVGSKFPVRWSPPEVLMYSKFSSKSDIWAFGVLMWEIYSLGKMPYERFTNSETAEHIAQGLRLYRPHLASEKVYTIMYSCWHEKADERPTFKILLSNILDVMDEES
# [18] = biological target: Tyrosine-protein kinase BTK (Homo sapiens) (UniProt Q06187); details: at 10 µM
# [19] = biological target: Tyrosine-protein kinase Blk (Homo sapiens) (UniProt P51451); details: at 1 µM
# Tyrosine-protein kinase Blk (Homo sapiens), sequence (P51451 2-505 limits assumed): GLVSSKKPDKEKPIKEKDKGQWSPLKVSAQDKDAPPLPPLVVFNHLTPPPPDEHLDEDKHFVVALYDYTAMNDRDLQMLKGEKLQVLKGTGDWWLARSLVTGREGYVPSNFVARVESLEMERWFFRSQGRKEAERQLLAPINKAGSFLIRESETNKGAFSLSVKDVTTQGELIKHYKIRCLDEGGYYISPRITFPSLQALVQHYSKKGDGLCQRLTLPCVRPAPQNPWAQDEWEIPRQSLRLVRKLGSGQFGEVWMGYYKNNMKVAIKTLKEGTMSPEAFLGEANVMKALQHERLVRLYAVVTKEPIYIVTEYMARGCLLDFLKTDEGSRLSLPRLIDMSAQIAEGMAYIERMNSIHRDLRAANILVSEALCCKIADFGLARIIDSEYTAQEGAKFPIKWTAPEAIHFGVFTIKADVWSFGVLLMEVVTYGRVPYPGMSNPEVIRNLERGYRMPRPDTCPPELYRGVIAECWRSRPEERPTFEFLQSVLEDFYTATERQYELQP
# [20] = biological target: Tyrosine-protein kinase Blk (Homo sapiens) (UniProt P51451); details: at 10 µM
Compound,residual activity [1],residual activity [2] [%],residual activity [3] [%],residual activity [4] [%],residual activity [5] [%],residual activity [6] [%],residual activity [7] [%],residual activity [8] [%],residual activity [9] [%],residual activity [10] [%],residual activity [11] [%],residual activity [12] [%],residual activity [13] [%],residual activity [14] [%],residual activity [15] [%],residual activity [16] [%],residual activity [17] [%],residual activity [18] [%],residual activity [19] [%],residual activity [20] [%]
O=c1[nH]c2ccccc2n1C1CCN(Cc2ccc(-c3nc4cc5[nH]cnc5cc4nc3-c3ccccc3)cc2)CC1,109% (inactive),96,114,137,117,89,70,92,116,77,108,86,77,64,110,79,91,76,94,50
O=C1NC(=O)c2c1c1c3ccccc3n3c1c1c2c2ccccc2n1C1CCC3O1,,60,,,,,95,88,2,4,,,91,87,,,22,27,,
N/C(=N\[N+](=O)[O-])N/N=C\c1ccc(-c2cccc([N+](=O)[O-])c2)o1,,86,,,96,83,,,80,53,97,88,94,93,97,96,,,98,89
COC(=O)[C@@]1(O)C[C@H]2O[C@]1(C)n1c3ccccc3c3c4c(c5c6ccccc6n2c5c31)C(=O)NC4,52% (inactive),0,80,51,79,35,2,-1,0,0,2,1,4,-3,19,1,-1,-1,1,0
O=[N+]([O-])/C=C/c1ccc2c(c1)OCO2,93% (inactive),90,96,86,104,92,99,109,108,90,102,77,69,81,113,105,96,102,120,96
O=C1c2ccccc2-c2nc3nnnn3nc21,113% (inactive),143,107,112,,113,71,,,,,,81,42,,,,,79,47
COc1ccc2c(c[n+](C)c3c4cc5c(cc4ccc23)OCO5)c1OC,,,85,97,92,82,83,75,130,60,,90,93,44,110,,93,,,90
O=C1Nc2ccc3ncsc3c2/C1=C/c1c[nH]cn1,86% (inactive),7,66,20,82,33,0,-2,2,0,18,-1,26,8,66,34,88,47,44,5
CC(C)(C)c1cc(C=C(C#N)C#N)cc(Br)c1O,99% (inactive),109,80,4,,51,104,122,108,45,115,99,108,,109,110,,,99,36
COc1cc2ncnc(Nc3ccc(OCc4ccccc4)cc3)c2cc1OC,101% (inactive),92,93,111,103,96,41,38,6,3,106,58,63,48,30,18,58,43,44,18
COc1ccc2c(c1)/C(=C/c1cnc[nH]1)C(=O)N2,,41,,,,47,42,2,21,0,34,4,,,,71,,,81,22
CCc1nc(-c2ccc(OC)cc2)[nH]c1-c1ccncc1,105% (inactive),,,,104,75,,,67,62,103,,,,110,108,100,105,112,79
CC(C)[C@H](CO)Nc1nc(Nc2cccc(Cl)c2)c2ncn(C(C)C)c2n1,101% (inactive),96,62,14,22,1,,72,72,17,96,78,90,31,,92,56,17,38,2
C[S+]([O-])c1ccc(-c2nc(-c3ccc(F)cc3)c(-c3ccncc3)[nH]2)cc1 (configuration not stated),108% (inactive),105,,72,,55,117,118,102,80,115,108,122,119,59,7,94,,101,55
c1cc(-c2cnn3cc(-c4ccc(OCCN5CCCCC5)cc4)cnc23)ccn1,,84,4,-4,12,1,64,48,18,2,35,4,76,24,53,7,69,23,25,4
COc1cc(OC)c(/C=C2\C(=O)Nc3ccccc32)c(OC)c1,,90,104,85,123,77,107,107,59,48,83,87,98,71,104,96,93,88,92,81
CCn1cnc2c(Nc3cccc(Cl)c3)nc(N[C@@H]3CCCC[C@@H]3N)nc21,,89,95,40,62,13,85,68,21,1,22,3,78,21,94,34,71,9,14,2
